Source: PubChem BioAssay (Tox21)
Records with an inconclusive call do not appear. Unmarked numbers belong to inactive results. Activity calls are given as the source filed them. Calls come from the whole dose curve; as a rule, active = well fitted cell-killing curve with a large enough effect in the repeat runs; inconclusive = weak or mixed curves, or effect the other way; inactive = flat fitted curve, though single readings scatter.

experiment: cAMP Responsive Elements (CRE) small molecule agonists, cell-based qHTS assay: qHTS cell viability counter screen (AID 2060914); conditions: CRE-bla HEK293T viability, CellTiter-Glo luminescence, 5 h; series mostly up to 92.4 µM; activity change, negative = cytotoxicity: at the top concentration;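 note: viability read after 3 h of compound exposure; nearly all actives have a fitted effect of over 50% in size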
Source text: National Center for Advancing Translational Sciences [NCATS]
Division of Preclinical Innovation [DPI]
U.S. Environmental Protection Agency [EPA]
National Institutes of Environmental Health Sciences [NIEHS]
National Toxicology Program [NTP]
U.S. Food and Drug Administration [FDA]
CREB (cyclic-AMP Responsive Element Binding Protein) is a cellular transcription factor. It binds to certain DNA sequences called cAMP Responsive Elements (CRE) and regulates the transcription of the genes. […] This cell line can be used to find agonists/antagonists of the cyclic AMP signaling pathway. The activation of the report gene under culture conditions can be detected by fluorescence intensity. This cell line has been used to screen the Tox21 10K compound library to identify agonists that induce oxidative stress. The cytotoxicity of the Tox21 compound library against the CRE-bla cell line was tested in parallel by measuring the cell viability using CellTiter-Glo assay (Promega, Madison, WI) in the same wells.
Tox21 Assay Protocol Summary:
CRE-bla Hek 293T cells were suspended in assay medium (DMEM containing 10% dialyzed FBS, 0.1 mM NEAA, 1 mM sodium pyruvate and 25 mM HEPES) and dispensed at 2,000 cells/5 uL /well into 1536-well black wall/clear bottom plates using a Multidrop Combi (ThermoFisher Scientific, Waltham, MA) dispenser. After the assay plates were incubated at 37 C/5% CO2 for 18 hrs, 23 nL of compounds dissolved in DMSO, positive controls or DMSO only was transferred to the assay plate by a pintool workstation (Kalypsys, San Diego, CA). After the plates were incubated at 37 C/5% CO2 for 3 hrs, 1 uL of LiveBLAzer B/G FRET substrate (Invitrogen, Carlsbad, CA) was added to each well using Bioraptr Flying Reagent Dispenser (FRD, Aurora Discovery, San Diego, CA). The plates were incubated at room temperature for 2 h, then fluorescence intensities were measured using an Envision plate reader (PerkinElmer, Shelton, CT) at Excitation 405nm, Emission 460nm and 530nm. The % activity was determined from the ratio of 460nm/530nm. For cell viability readout that measures cytotoxicity, 4 uL /well of CellTiter-Glo reagent was added into the assay plates using Bioraptr FRD. After 30 min incubation at room temperature, the luminescence intensity in the assay plates was measured using a ViewLux (PerkinElmer, Shelton, CT) plate reader.
% is set by controls: 0 for no effect and ±100 for the full control effect; potency is the fitted concentration of half-maximal effect.

Row | Compound | activity change, negative = cytotoxicity | Potency
1 | CCCOCCC | 1.31% | 
2 | COc1ccc(COC=O)cc1 | 3.17% | 
3 | c1ccc(CNCc2ccccc2)cc1 | -5.73% | 
4 | N#Cc1cscn1 | -3.18% | 
5 | Nc1cc(C(Cl)=C(Cl)Cl)c(S(N)(=O)=O)cc1S(N)(=O)=O | 1.28% [at 42.5 µM] | 
6 | Cc1ccccc1C | 1.1% | 
7 | CCOC(=O)CC(C(C)=O)C(C)=O | 2.04% | 
8 | CCCCC(CC)COCC1CO1 (stereo not given) |  | inactive
9 | CC(C)(C)c1ccccc1 | 0.488% | 
10 | NC/C=C/C(=O)O | -3.31% [at 42.5 µM] | 
11 | COC(=O)NCCC[Si](OC)(OC)OC | 2.89% | 
12 | O=S(=O)(O)c1ccccc1/C=C/c1ccc(-c2ccc(/C=C/c3ccccc3S(=O)(=O)O)cc2)cc1 | 17.3% | 
13 | Nc1ccc(C(=O)O)cc1 |  | inactive
14 | C=CC(=O)O[C@H]1C[C@@H]2CC[C@@]1(C)C2(C)C | 4.85% | 
15 | CCCN(CCC)C(=O)C(CCC(=O)OCCCN1CCN(CCOC(=O)Cc2c(C)n(C(=O)c3ccc(Cl)cc3)c3ccc(OC)cc23)CC1)NC(=O)c1ccccc1 (stereo not given) | 7.01% [at 42.5 µM] | 
16 | CCCC(c1cc(C(C)(C)C)c(O)cc1C)c1cc(C(C)(C)C)c(O)cc1C |  | 31 µM (active)
17 | CCC(O)C(C)(C)C (stereo not given) | -12% | 
18 | O=Cc1ccc([N+](=O)[O-])cc1 | 2.23% | 
19 | CC[C@H](c1ccc(O)cc1)[C@@H](CC)c1ccc(O)cc1 | 1.11% [at 42.5 µM] | 
20 | O=C(O)Cc1ccccc1Oc1ccc(Cl)cc1Cl | 8.37% [at 42.5 µM] | 

Row | Compound | activity change, negative = cytotoxicity | Potency
21 | C[Si](Cl)(c1ccccc1)c1ccccc1 | -12.9% | 
22 | CN1CCN(C2=Nc3ccccc3Sc3ccc(Cl)cc32)CC1 | -3.77% [at 42.5 µM] | 
23 | CCCCCCCCS(=O)C(C)Cc1ccc2c(c1)OCO2 (stereo not given) | -17.5% | 
24 | CC(C)(C)NC(=O)[C@@H]1CN(Cc2cccnc2)CCN1C[C@@H](O)C[C@@H](Cc1ccccc1)C(=O)N[C@H]1c2ccccc2C[C@H]1O |  | inactive
25 | CC(=O)c1ccc2ccc3ccccc3c2c1 | -25% | 
26 | C[Si]1(C)O[Si](C)(C)O[Si](C)(C)O1 | 11.9% | 
27 | C[C@@H](CN1CC(=O)NC(=O)C1)N1CC(=O)NC(=O)C1 | 2.98% [at 42.5 µM] | 
28 | CCCCCCN | -10.2% | 
29 | C=COCC(C)C | 4.31% | 
30 | CC[C@H](C)COC(=O)/C=C/c1ccc(N=Cc2ccc(OC)cc2)cc1 | -26% | 
31 | CCCCC[Si](OCC)(OCC)OCC | -6.18% | 
32 | CCC(CN)=C(c1ccccc1)c1ccccc1 | -14.9% [at 42.5 µM] | 
33 | COC(=O)N/N=C/c1c[n+]([O-])c2ccccc2[n+]1[O-] | -6.82% [at 42.5 µM] | 
34 | CC/C(=C(/CC)c1ccc(O)cc1)c1ccc(O)cc1 |  | inactive
35 | CC(C)(C)CCCCCCOC(=O)c1ccccc1C(=O)OCCCCCCC(C)(C)C | 22.2% | 
36 | CC(C)(O)c1ccc(C(C)(C)O)cc1 | 10.1% | 
37 | CC1(C)S[C@@H]2[C@H](NC(=O)[C@H](N)c3ccccc3)C(=O)N2[C@H]1C(=O)O |  | inactive
38 | O=C(Nc1ccccc1)c1cc([N+](=O)[O-])ccc1Cl | 10.5% | 
39 | C[N+](C)(C)CC(O)CCl (stereo not given) | -12.8% | 
40 | CCOc1ccc([N+](=O)[O-])cc1 | -20.2% | 
